Results from PubChem BioAssay (Tox21).
Several values for one entry are separate records, joined by “and”; a condition that tells them apart may be missing. Equal entries are not always repeated. Inconclusive results are not listed. Activity calls are given as the source filed them. The call rests on the fitted dose curve; in most records, active means well fitted curve in the direction sought with a large enough effect in the repeat runs; inconclusive means weak or mixed curves; inactive means no such curve, though single readings can be large; an effect the other way counts as inactive or inconclusive.

Experiments:
[1] = A CellTox Green Cytotoxicity Assay to monitor cytotoxicity in HEK293 cells - 40 hour (AID 1224871); further: nearly all actives have a fitted effect of over 45% in size
Method in brief: (§1)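 Real-time, in one plate: 600 HEK293 cells/well with dead-cell DNA dye, pinned compound after 5 h, 37 C incubation over 40 h; viable cells give no appreciable fluorescence.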

[2] = qHTS RealTime-Glo MT Cell Viability Assay in HEK293 cells - 16 hour (AID 1224872); further: top concentration of the series differs between compounds; nearly all actives have a fitted effect of over 50% in size
Method in brief: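 Cells + reagent dispensed (600 cells/well, HEK293) → 5 h at 37 C/5% CO2 → 23 nL compound in DMSO pinned → 40 h at 37 C → luminescence read at 0, 8, 16, 24, 32, 40 h.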

[3] = qHTS RealTime-Glo MT Cell Viability Assay in HepG2 cells - 8 hour (AID 1224873); further: nearly all actives have a fitted effect of over 55% in size
Method in brief: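 Real-time viability: cells seeded at 600 per well together with NanoLuc and cell-permeant prosubstrate, compounds added after 5 h incubation. Luminescence tracked at 0, 8, 16, 24, 32 and 40 h of exposure.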

[4] = qHTS RealTime-Glo MT Cell Viability Assay in HEK293 cells - 40 hour (AID 1224874); details: RealTime-Glo luminescence; max response: stronger effect = lower value; further: nearly all actives have a fitted effect of over 50% in size
Method in brief: (§2)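 Kinetic, non-lysing viability readout. Seed HEK293 (600/well) with reagent, incubate 5 h at 37 C/5% CO2, pin 23 nL compound in DMSO, incubate at 37 C, read luminescence at 0, 8, 16, 24, 32, 40 h.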

[5] = A CellTox Green Cytotoxicity Assay to monitor cytotoxicity in HEK293 cells - 24 hour (AID 1224875); further: series mostly up to about 77 µM; nearly all actives have a fitted effect of over 45% in size
Method in brief: as §1

[6] = A CellTox Green Cytotoxicity Assay to monitor cytotoxicity in HepG2 cells - 16 hour (AID 1224876); further: nearly all actives have a fitted effect of over 45% in size
Method in brief: (§3)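 Cytotoxicity was tracked as dead-cell DNA fluorescence in HepG2 cells treated with test compounds at 37 C; each time-point value comes from one kinetic series spanning 0, 8, 16, 24, 32 and 40 h.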

[7] = qHTS RealTime-Glo MT Cell Viability Assay in HepG2 cells - 32 hour (AID 1224877); further: nearly all actives have a fitted effect of over 55% in size
Method in brief: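 Real-time, nonlytic viability: 600 HepG2 cells/well mixed with NanoLuc enzyme plus prosubstrate; 5 h settle, compound (DMSO) added by pintool; luminescence monitored over 40 h at 37 C.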

[8] = A CellTox Green Cytotoxicity Assay to monitor cytotoxicity in HepG2 cells - 24 hour (AID 1224878); further: nearly all actives have a fitted effect of over 45% in size
Method in brief: as §3

[9] = A CellTox Green Cytotoxicity Assay to monitor cytotoxicity in HepG2 cells - 40 hour (AID 1224879); further: nearly all actives have a fitted effect of over 40% in size
Method in brief: as §3

[10] = qHTS RealTime-Glo MT Cell Viability Assay in HEK293 cells - 0 hour (AID 1224880)
Method in brief: as §2
On the % scale 0 is the no-effect control and ±100 the full control effect.

Cc1ccc2cc(C)ccc2c1
inactive: Potency [1] | Potency [2] | outcome [3] | max response [4] 8.7% | Potency [5] | Potency [6] | Potency [7] | Potency [8] | Potency [9]

C#CCOC(=O)/C=C(C)/C=C/CC(C)CCCC(C)C (centres undefined)
inactive: Potency [1] | Potency [2] | outcome [3] | max response [4] 17.6% | Potency [5] | Potency [6] | Potency [7] | Potency [8] | Potency [9] | outcome [10]

C=CC(=O)OCCN(C)C
inactive: Potency [1] | Potency [2] | outcome [3] | max response [4] 14.5% | Potency [5] | Potency [6] | Potency [7] | Potency [8] | Potency [9] | outcome [10]

CNC(=O)Oc1ccccc1C(C)C
inactive: Potency [1] | Potency [2] | outcome [3] | max response [4] 3.33% | Potency [5] | Potency [6] | Potency [7] | Potency [8] | Potency [9]

CCC1(c2ccccc2)C(=O)N(COC)C(=O)N(COC)C1=O
inactive: Potency [1] | Potency [2] | outcome [3] | max response [4] 2.07% | Potency [5] | Potency [6] | Potency [7] | Potency [8] | Potency [9]

CC(C)C(C)(N)C#N (centres undefined)
inactive: Potency [1] | Potency [2] | outcome [3] | max response [4] -5.83% | Potency [5] | Potency [6] | Potency [7] | Potency [8] | Potency [9]

C/C(=N\NC(=O)Nc1cc(F)cc(F)c1)c1ncccc1C(=O)O
inactive: Potency [1] | Potency [2] | outcome [3] | max response [4] -7.58% and 0.112% | Potency [5] | Potency [6] | Potency [7] | Potency [8] | Potency [9] | outcome [10]

CCCC(C)(COC(N)=O)COC(N)=O
inactive: Potency [1] | Potency [2] | outcome [3] | max response [4] 2.95% | Potency [5] | Potency [6] | Potency [7] | Potency [8] | Potency [9]

O=CCCl
inactive: Potency [1] | Potency [2] | outcome [3] | max response [4] 6.03% | Potency [5] | Potency [6] | Potency [7] | Potency [8] | Potency [9]

CC(C)(C)C(=O)Cl
inactive: Potency [1] | Potency [2] | outcome [3] | max response [4] -0.811% | Potency [5] | Potency [6] | Potency [7] | Potency [8] | Potency [9]

COC[C@@H](NC(C)=O)C(=O)NCc1ccccc1
inactive: Potency [1] | Potency [2] | outcome [3] | max response [4] 5.22% | Potency [5] | Potency [6] | Potency [7] | Potency [8] | Potency [9] | outcome [10]

[P]#[In]
inactive: Potency [1] | Potency [2] | outcome [3] | max response [4] 0.3% | Potency [5] | Potency [6] | Potency [7] | Potency [8] | Potency [9] | outcome [10]

Cn1c(CCCC(=O)O)nc2cc(N(CCCl)CCCl)ccc21
inactive: Potency [1] | Potency [2] | outcome [3] | max response [4] 1.4% | Potency [5] | Potency [6] | Potency [7] | Potency [8] | Potency [9]

NNC(N)=O
inactive: Potency [1] | Potency [2] | outcome [3] | max response [4] 0.384% | Potency [5] | Potency [6] | Potency [7] | Potency [8] | Potency [9] | outcome [10]

CCN1CCCC1CNC(=O)C(O)(c1ccccc1)c1ccccc1 (centres undefined)
inactive: Potency [1] | Potency [2] | outcome [3] | max response [4] -2.61% | Potency [5] | Potency [6] | Potency [7] | Potency [8] | Potency [9] | outcome [10]

CC(C)c1ccc(O)cc1
inactive: Potency [1] | Potency [2] | outcome [3] | max response [4] 0.569% | Potency [5] | Potency [6] | Potency [7] | Potency [8] | Potency [9] | outcome [10]

CCCCCCCC(=O)Cl
inactive: Potency [1] | Potency [2] | outcome [3] | max response [4] 5.36% | Potency [5] | Potency [6] | Potency [7] | Potency [8] | Potency [9] | outcome [10]

COc1ccc(C=O)cc1O
inactive: Potency [1] | Potency [2] | outcome [3] | max response [4] 0.952% | Potency [5] | Potency [6] | Potency [7] | Potency [8] | Potency [9]

CCN[C@@H](C)Cc1cccc(C(F)(F)F)c1
inactive: Potency [1] | Potency [2] | outcome [3] | max response [4] 2.94% | Potency [5] | Potency [6] | Potency [7] | Potency [8] | Potency [9] | outcome [10]

N#CN=C1SCCN1Cc1ccc(Cl)nc1
inactive: Potency [1] | Potency [2] | outcome [3] | max response [4] -3.59% | Potency [5] | Potency [6] | Potency [7] | Potency [8] | Potency [9]

CCC1(CC)C(=O)C=CNC1=O
inactive: Potency [1] | Potency [2] | outcome [3] | max response [4] 1.59% | Potency [5] | Potency [6] | Potency [7] | Potency [8] | Potency [9]

CC(C)(O)C(Cl)(Cl)Cl
inactive: Potency [1] | Potency [2] | outcome [3] | max response [4] 4.01% | Potency [5] | Potency [6] | Potency [7] | Potency [8] | Potency [9] | outcome [10]

Cn1c(N)nc2c3cccnc3ccc21
inactive: Potency [1] | Potency [2] | outcome [3] | max response [4] -11% | Potency [5] | Potency [6] | Potency [7] | Potency [8] | Potency [9] | outcome [10]

CC1NCCOC1c1ccccc1 (centres undefined)
inactive: Potency [1] | Potency [2] | outcome [3] | max response [4] 4.25% | Potency [5] | Potency [6] | Potency [7] | Potency [8] | Potency [9] | outcome [10]
